# Source: PubChem BioAssay AID431 (Sanford-Burnham Center for Chemical Genomics, 2006)
# The whole screen tested about 63,000 compounds, of which about 1,100 (1.7%) were called active.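 Rule for the calls: active = compounds whose percent cytotoxicity in the single-dose primary screen, scaled between solvent and toxic-drug controls, exceeds 50; inactive = the rest.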 The sample as a whole holds a higher share of actives than the screen did. Measured potencies and affinities stand elsewhere.
# Assay: cytotoxicity in KRAS-transformed pancreatic duct cells, primary screen, cell-based, fluorescence, HTS (AID 431);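 note: 0% = DMSO solvent wells and 100% = doxorubicin-treated wells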
# Conditions: HPDE-C7K KRASV12 cells, Alamar Blue viability, 48 h; at 10 µM; active compounds read high
row,Structure (SMILES),cytotoxicity
1,CC(=O)c1cccc(NC(=O)c2cc(C(C)C)on2)c1,-17.2% (inactive)
2,O=C(c1ccc(COc2ccc(Cl)cc2)o1)N1CCN(Cc2ccc3c(c2)OCO3)CC1,94.8% (active)
3,N#Cc1nc(Cc2cccc3ccccc23)oc1NCc1ccco1,63.1% (active)
4,O=C(Nc1cccc(-c2nc3ccccc3[nH]2)c1)c1ccco1,9.8% (inactive)
5,c1ccc(-c2cc(-c3nn4c(-c5ccco5)nnc4s3)c3ccccc3n2)cc1,51.3% (active)
6,CCn1c(CN2CCCCCC2=O)nnc1SCc1cnc(-c2ccccc2)s1,-1.7% (inactive)
7,c1ccc(-c2nc(N3CCCCCC3)nc(-n3ccnc3)n2)cc1,-10.1% (inactive)
8,Cc1ccc(Cn2c(=N)c(C(=O)NCc3ccco3)cc3c(=O)n4ccccc4nc32)cc1,-6.4% (inactive)
9,N#Cc1c(NC(=O)CCN2C(=O)c3ccccc3C2=O)oc(-c2ccccc2)c1-c1ccccc1,2.4% (inactive)
10,Cc1nnc2sc(-c3cccc(NC(=O)c4ccc(-c5cccc(Cl)c5)o4)c3)nn12,-2.2% (inactive)
11,O=C(NCCc1ccccc1)C1CCCN(S(=O)(=O)c2cccnc2)C1 (stereo unspecified),-7.8% (inactive)
12,COc1ccc(S(=O)(=O)Cc2ccc(C(=O)NC3CC3)o2)cc1,-11.3% (inactive)
13,CCOC(=O)CSC1=C(C#N)C(c2ccc3c(c2)OCO3)CC(=O)N1 (stereo unspecified),27.9% (inactive)
14,N#Cc1c(-c2ccco2)nc(SCc2ccc(F)cc2)[nH]c1=O,68.9% (active)
15,Cc1onc(-c2ccccc2)c1C(=O)N1CCCN(C(=O)c2c(-c3ccccc3)noc2C)CC1,-5.2% (inactive)
16,C=CCn1c(=O)c(C(=O)Nc2nnc(C)s2)c(O)c2ccccc21,9.1% (inactive)
17,CC(C)Sc1nc(SCC(=O)NCc2ccco2)c2c3c(sc2n1)COC(C)(C)C3,0.4% (inactive)
18,Clc1ccc(OCc2nc(-c3ccccn3)no2)c(Br)c1,13.1% (inactive)
19,CCCC(=O)CN1C(=O)C2(OCCO2)c2ccccc21,-6.1% (inactive)
20,CCOc1ccccc1-c1nnc(SCC(=O)Nc2ccccc2)o1,-17.6% (inactive)
21,CCCOC(=O)CSC1=C(C#N)C(c2ccc3c(c2)OCO3)CC(=O)N1 (stereo unspecified),61.7% (active)
22,CCC1CCCCN1C(=O)CSc1nc(N)c(NC(=O)c2ccco2)c(=O)[nH]1 (stereo unspecified),-21.6% (inactive)
23,Fc1ccccc1CSc1nnnn1-c1ccc2c(c1)OCO2,2.3% (inactive)
24,C=CCOC(=O)C1=C(C)NC(SCC(=O)Nc2ccc(C)c(Cl)c2)=C(C#N)C1c1ccco1 (stereo unspecified),-1.3% (inactive)
25,CCOC(=O)c1c(C)[nH]c(C(=O)CSc2nnnn2-c2ccccc2)c1C,-2.7% (inactive)
26,COC(=O)c1ccc(Oc2nc(C)cc(Oc3ccccc3)n2)cc1,-1.7% (inactive)
